PLK1 PBD inh: inhibitors of human PLK1 polo-box domain binding. P53350. Plk1 PBD binding of FITC phosphopeptide, fluorescence polarization. Potency, µM, without a hit: max response, negative = inhibition, hits mostly inhibitors. hit rate 2.8% among 360,000. AID 720504; also: series mostly up to about 57 µM; nearly all actives have a fitted effect of over 65% in size
Sfp inh: Sfp phosphopantetheinyl transferase inhibition; Q9F4F7; Biochemical Sfp PPTase activity, qHTS; Potency, µM, for the others: largest response in the series, negative = inhibition, actives largely listed as inhibitors; hit rate 3.5% among 310,000;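 also: the enzyme is Sfp with the accession as filed and its product quenches rhodamine fluorescence; 0% = enzyme reaction without inhibitor and -100% = no enzyme wells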
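After 15 min at room temperature with compound, 15 nM Sfp received 5 uM rhodamine-CoA plus 12.5 uM BHQ-2-ybbR (50 mM Hepes pH 7.6, 10 mM MgCl2). Rate came from the fluorescence difference over 30 min, ex 525/em 598 nm.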
VDR inh: blocks the human vitamin D receptor | P11473 | VDR-SRC2-3 peptide fluorescence polarization, 2 h | Potency, µM, for inactives: max response, negative = inhibition, usual class: inhibitors | hit rate 0.93% among 400,000 | AID 504847
Target sequence (P11473 whole entry, looked up): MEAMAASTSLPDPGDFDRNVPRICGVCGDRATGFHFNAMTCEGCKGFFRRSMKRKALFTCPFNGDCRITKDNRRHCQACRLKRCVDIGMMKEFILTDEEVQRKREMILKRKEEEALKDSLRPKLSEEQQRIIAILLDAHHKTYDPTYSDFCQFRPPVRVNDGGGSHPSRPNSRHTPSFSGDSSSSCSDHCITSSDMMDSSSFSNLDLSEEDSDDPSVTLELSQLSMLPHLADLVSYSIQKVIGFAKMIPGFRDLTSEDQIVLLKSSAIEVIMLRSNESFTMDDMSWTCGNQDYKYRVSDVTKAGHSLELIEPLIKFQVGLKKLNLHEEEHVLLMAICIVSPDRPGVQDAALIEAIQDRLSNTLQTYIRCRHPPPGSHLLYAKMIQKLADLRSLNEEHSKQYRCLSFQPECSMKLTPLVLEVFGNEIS
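Inhibition of the VDR/SRC2-3 peptide interaction is quantified by fluorescence polarization. Compounds (23 nl, pintool) incubate with the reagents for 2 hours at ambient room temperature.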
TrxR1 substrate: substrates of rat thioredoxin reductase 1. purified TrxR1 substrate turnover, NADPH consumption readout. Potency, µM (doses to about 114 µM), without a hit: top-dose activity change, negative = substrate turnover. hit rate 0.01% among 390,000. AID 588456; also: nearly all actives have a fitted effect of over 50% in size
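Rat TrxR1, dispensed at 90 nM, was prereduced with 400 uM NADPH (final) for 5 min at ~22 deg C, then incubated with compound 15 min before 400 uM selenite. A first-read NADPH fluorescence drop versus no-compound background flagged substrates.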
mIDH1 inhibitor: inhibitors of human mutant IDH1 R132H; O75874; Potency, µM (top dose mostly 76.6 µM), for inactives: top-dose activity change, negative = inhibition, most hits filed as inhibitors; IDH1-R132H enzyme, NADPH consumption, diaphorase/resazurin fluorescence; hit rate 0.093% among 390,000; AID 602179; also: nearly all actives have a fitted effect of over 65% in size
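IDH1-R132H (0.5 ug/mL) preincubated 30 min with compound, then NADPH (0.016 mM) and alpha-KG (2 mM) added; 80 min at RT, pH 7.5. Remaining NADPH coupled via diaphorase/resazurin to fluorescence (540/590 nm); concentration-response curves normalized to no-enzyme control.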
TrxR1 inh: inhibitors of rat thioredoxin reductase 1; O89049; recombinant rTrxR1, NADPH fluorescence consumption, selenite substrate; Potency, µM (top dose mostly 114 µM), inactives show at the top dose activity change, negative = inhibition, actives largely listed as inhibitors; hit rate 1% among 390,000; also: nearly all actives have a fitted effect of over 65% in size
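Rat TrxR1 (90 nM in the dispensed reagent) was pre-reduced with 400 uM NADPH for 5 min at room temperature, then incubated with compound for 15 min. After 400 uM selenite was added, NADPH fluorescence (Ex 340/Em 450 nm) was followed for 8 min.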
* marks the source's active call; other numbers are inactive results; i = inactive; u = inconclusive; x = no result shown; [ ] = another dose, or the depositor's remark. Shown are actives, neighbours in structure and some others; about 5.2% of the full set was active somewhere. Calls follow the shape of the dose curve; as a rule, active = well fitted curve in the direction sought with a large enough effect; inconclusive = small, poorly fitted or top-dose-only effect, or another doubt; inactive = no such curve, though single readings can be large; an effect the other way counts as inactive or inconclusive. Unless noted, % is scaled to controls: 0 for no effect and ±100 for the full control effect; potency is read from the fitted curve at half-maximal effect.

SMILES	PLK1 PBD inh	Sfp inh	VDR inh	TrxR1 substrate	mIDH1 inhibitor	TrxR1 inh
CN(C)c1ccc(-c2nc(-n3ccnc3)c3ccccc3n2)cc1	x	-3.2%	25.1µM*	x	x	x
CC1Cc2ccccc2N1C(=O)CNc1cccc(S(=O)(=O)N2CCCC2)c1 (configuration not stated)	3.77µM*	2.4%	25.1µM*	1.7%[57.1 µM]	-1.3%	12.7%[57.1 µM]
COCc1cc(C)n(CC(=O)Nc2ccccc2OC)c(=O)c1C#N	26.7µM*	19.6%	u	-4.5%	11.5%	-8.0%
Clc1ccccc1-c1cncnc1NCCN1CCOCC1	x	24.3%	-25.0%	x	x	x
OCCN(CCO)c1nc(N2CCCCC2)c2nc(N(CCO)CCO)nc(N3CCCCC3)c2n1	11.9µM*	-25.6%	-19.6%	63.4%[57.1 µM]	u	u
CCc1nc2c(OCc3ccc(Cl)cc3)cccn2c1N(C)C(=O)c1ccc(C)cc1	-12.0%	x	x	x	x	x
CN(Cc1c(C(=O)N/N=C/c2ccc(O)cc2)nnn1-c1nonc1N)C1CCCCC1	-6.4%	4.2%	6.6%	-4.6%	-5.7%	8.1%
COc1cccc(Nc2ccccc2C(=O)O)c1	-10.7%	11.4%	1.9%	7.8%[57.1 µM]	15.5%	17.7%[57.1 µM]
CCn1c(N)c(C(=O)NCCOC)sc1=S	26.7µM*	56.2µM*	-10.2%	-4.2%	3.7%	-0.9%
Cc1ccc(NC(=O)C2C(c3ccccc3)C2(Cl)Cl)c(C)c1 (configuration not stated)	21.2µM*	1.5%	u	-0.6%	-0.4%	2.2%
O=C1CSC(=S)N1	1.5%	u	-2.4%	2.1%	-4.9%	-10.1%
O=C(CSc1nc(-c2ccccc2)ns1)NCC1CCCO1 (configuration not stated)	15µM*	35.5µM*	-27.8%	-0.2%	8.6%	0.8%
Cc1[nH]c2ccccc2c1C(c1ccccc1)c1ccc(Cl)s1 (configuration not stated)	x	x	-19.5%	-8.9%	0.0%	-2.7%
S=c1[nH]cc(-c2ccccc2)n1-c1ccccc1Cl	-9.2%	u	-9.1%	5.0%	6.0%	-6.2%
O=C(NCSc1ccccc1)c1ccccc1	23.8µM*	x	-7.4%	0.9%	6.2%	34.3%
Cc1cc(C)cc(N(C(=O)c2ccccn2)C(C(=O)NC2CCCCC2)c2ccncc2)c1 (configuration not stated)	-8.7%	20.2%	14.3%	-2.3%	-19.7%	10.3%
NC(=O)CSc1nnc(-c2ccccc2)c(-c2ccccc2)n1	-9.4%	12.1%	2.7%	-0.3%	-12.7%	6.7%
O=C(N/N=C/c1cccnc1)c1cccc(NC(=O)c2cccc(Br)c2)c1	4.6%	0.3%	1.4%	2.0%	0.0%	13.2%
Cc1nn(-c2ccccc2)c2c1C(c1ccc([N+](=O)[O-])cc1)C(C#N)=C(N)O2 (configuration not stated)	u	-11.5%	u	9.4%[57.1 µM]	-4.5%	11.0%[2.29 µM]
CCOc1ccc(NC(=O)CC2C(=O)N(c3cccc(OC)c3)C(=O)N2CCOC)cc1 (configuration not stated)	29.9µM*	-9.0%	-27.1%	-3.8%	-1.2%	18.6%
C/C(=N\OC(=O)c1c(-c2ccccc2Cl)noc1C)c1ccncc1	-3.7%	5.01µM*	-9.6%	5.1%[57.1 µM]	-4.2%	21.0%[57.1 µM]
O=c1c(F)cn(C2CCCO2)c(=O)n1Cc1ccc(Cl)cc1 (configuration not stated)	26.7µM*	13.7%	-4.1%	3.4%	1.7%	14.0%
COc1ccc(CCC(=O)NCc2ccc3c(c2)CCN3C(=O)c2ccc(C)cc2)cc1	x	x	15.6%	-5.8%[57.1 µM]	-9.6%	3.9%[57.1 µM]
Cc1ccc(SCc2nc(-c3ccncc3)no2)cc1	2.99µM*	9.8%	-19.4%	-2.0%	-0.3%	12.5%[57.1 µM]
COC(=O)c1ccccc1NC(=O)Cn1c(CCC(=O)O)ccc1-c1cccs1	-4.4%	56.2µM*	-7.1%	5.2%	-7.4%	u
SMILES	PLK1 PBD inh	Sfp inh	VDR inh	TrxR1 substrate	mIDH1 inhibitor	TrxR1 inh
Fc1ccc(NC(=S)Nc2cccc3cnccc23)cc1	u	2.82µM*	-18.4%	-2.4%	11.2%	u
Cc1cccc(CN2CC34CCC(CC3S2(=O)=O)O4)c1 (configuration not stated)	x	-20.4%	6.8%	-6.9%	x	-8.9%
Cn1cnnc1Sc1c([N+](=O)[O-])ncn1C	x	10.8%	-7.9%	x	x	x
CCOC(=O)c1c(C)oc2ccc(OCc3cc(C(=O)OC)oc3C)cc12	26.7µM*	u	-19.2%	7.2%[57.1 µM]	2.5%	18.3%[57.1 µM]
CCc1nnc(NC(=O)CCN2C(=O)c3ccccc3C2=O)s1	-5.0%	11.3%	6.8%	0.1%	-0.2%	10.6%
CN(C)c1ccc(N=Cc2ccncc2)cc1	x	x	x	4.5%[0.0914 µM]	x	u
COC(=O)Cn1c(=O)cnc2ccccc21	-2.6%	0.2%	5.2%	24.4%	1.6%	5.1%
C=CCn1c(SCC(=O)Nc2cc(Cl)ccc2C(=O)O)nc2sc(C)c(C)c2c1=O	23.8µM*	x	-16.7%	-3.0%	-14.3%	14.4%
CCn1c(SCC(=O)N2c3ccccc3Sc3ccccc32)nnc1-c1ccco1	-6.2%	u	-21.2%	9.3%	3.1%	20µM*
CCOC(=O)c1c(C)[nH]c(N=Nc2ccc(OC)cc2)c1C	-19.6%	50.1µM*	-11.2%	-12.9%	3.7%	4.1%
Cc1nn(-c2ccccc2)c(N)c1Sc1ccc([N+](=O)[O-])cc1	11.9µM*	u	u	-8.7%	0.1%	-9.0%
c1ccc(-c2nc(NCC3CC3)nc3ccsc23)cc1	-3.4%	x	x	x	x	x
COC(=O)Cc1c(C)c2ccc3c(c2oc1=O)CN(Cc1ccccc1Cl)CO3	x	x	11.9%	i	-0.4%	u
Cc1ccc2[nH]c(=O)c(C(c3nnnn3C(C)(C)C)N3CCN(C(=O)c4ccco4)CC3)cc2c1 (configuration not stated)	2.1%	44.7µM*	11.4%	5.4%	2.4%	-26.3%
COc1ccc(CNCC(O)(c2ccc(F)cc2)c2ccc(F)cc2)cc1OC	-0.6%	-0.6%	18.0%	5.5%	3.2%	14.1%
COc1cc(C(C[N+](=O)[O-])c2c(N)n(C)c(=O)n(C)c2=O)ccc1O (configuration not stated)	-5.0%	-2.2%	u	3.0%[57.1 µM]	5.2%	-16.5%[57.1 µM]
